We go through 112 sequences from the supplement of paper PMC3334620.

In all, about 33,000 sequences were measured (“E-score (-0.5 to 0.5)”: median about -0.04, highest 2% from about 0.36 on). The full list was thinned out, with the highest values kept by preference.

The target of the assay is T1, Hmlalpha2 (UniProt P0CY09).
T1 sequence: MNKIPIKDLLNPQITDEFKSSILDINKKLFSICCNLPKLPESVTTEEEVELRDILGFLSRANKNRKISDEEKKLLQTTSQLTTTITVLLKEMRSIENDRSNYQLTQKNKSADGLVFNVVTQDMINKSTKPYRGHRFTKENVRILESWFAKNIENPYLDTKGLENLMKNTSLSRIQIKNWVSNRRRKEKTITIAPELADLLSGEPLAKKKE
Put plainly: PBM E-score (8-mer binding enrichment) (E-score (-0.5 to 0.5)); higher = stronger / more preferred TF binding. The conditions noted are these: protein concentration: 200 nM; construct: GST-full length. Here is the method:
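Universal 'all 10-mer' protein binding microarrays (Agilent AMADID 015681) probed with GST-tagged S. cerevisiae TFs (full-length or DBD) made by in vitro transcription/translation (PURExpress), about 100-200 nM. Bound TF was detected with fluorescent anti-GST. Each ungapped 8-mer (which stands for itself and its reverse complement) is scored by the PBM enrichment score (E-score), a modified Wilcoxon-Mann-Whitney statistic from -0.5 to +0.5, computed with the Universal PBM Analysis Suite. Scale: above 0.35 generally sequence-specific binding.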
Turning to ACCATGCA, the “PBM E-score” value is 0.106. The value for ATATGCTG was -0.0833; that for TCATTAAA was 0.263. The value for GATATACA was 0.339.

On to CGAGATCG, for which the “PBM E-score” value was -0.0661. The value for ATGTCATC was 0.0953; that for GCGTGTCA was 0.382. The value for CATGTCAG was 0.314; that for CTACATCA was 0.222; that for ATGTAATC was 0.478. The value for AGGTTATA was 0.0651. As to CACACGAA, the “PBM E-score” value was 0.233.

Take CAACATGA: the “PBM E-score” value was found to be 0.449. In the case of AATTAACA, the “PBM E-score” value worked out at 0.425. Consider ATAAACAG, for which the “PBM E-score” value is 0.0861. The value for CATACCTC was 0.0518; that for CCGCGTTA was 0.336; that for AGCTCTTC was -0.21. The value for AATGTAAG was 0.294; that for ACTACCGA was -0.12. Consider TAATTTCA, for which the “PBM E-score” value came to 0.182. The value for AAGCTACA was 0.158; that for ATGTATTC was 0.443; that for AAACATAA was 0.348. The value for GTATTACA was 0.403; that for ATGCTGCA was 0.0587; that for ATGTAGAG was 0.376. The value for CGCGTGTC was 0.262. In the case of ATGTGCTA, the “PBM E-score” value was 0.0958. The value for CGTTGTAC was 0.278; that for CTGTATTA was 0.191; that for AAACACTC was 0.109.

For CAGTGTGG, the “PBM E-score” value is -0.13. The value for GCGTTAAC was 0.379; that for AAACCTCT was -0.08; that for TCGTTGCA was 0.0513. For the sequence ATCGCGTG, the “PBM E-score” value is 0.192. The value for ACACGCCC was 0.371; that for TAGCGTAA was 0.278; that for AACACCGA was 0.193. The value for CCCGTGGA was -0.176. The value for ACGACCCA was -0.0906; that for CCGGCTGC was 0.0149.

As to CTGACTCA, the “PBM E-score” value worked out at -0.179. The value for CTCCTATC was -0.139; that for CCCTTGCC was -0.285; that for ACGTGTGC was 0.172. With GCGCGTGA, the “PBM E-score” value was 0.134. The value for CAAATGTA was 0.35; that for ATGTTGAA was 0.395.

For the sequence ACGAGGAA, the “PBM E-score” value was 0.0596.

GAACACGA: the “PBM E-score” value was 0.287. The value for GGGGTGTA was 0.0612. The value for TGCAGCAA was -0.0391. The value for AATACAAC was 0.315; that for ATACTGAT was 0.126; that for CTTCAACA was 0.341.

As for ATATCACC, the “PBM E-score” value is 0.0884. Take TGGTAAAA: the “PBM E-score” value came out at 0.266. As to GTATATAA, the “PBM E-score” value was 0.29. With CCTGTAAC, the “PBM E-score” value amounted to 0.093. The value for CCACGCAC was -0.0131.

Take TAACATTA: the “PBM E-score” value was 0.331.

Consider ACGCTATA, for which the “PBM E-score” value was 0.0242.

On to CCATGTTC, for which the “PBM E-score” value was determined as 0.275.

As to GTGTTAAC, the “PBM E-score” value is 0.462. The value for GATTAAAC was 0.155; that for GCGCGTAC was 0.225.

On to CTCAACAA, for which the “PBM E-score” value amounted to 0.302. The value for ATACGGTC was -0.0524; that for GTGAAGCA was -0.113.

Regarding AATACATT, the “PBM E-score” value amounted to 0.329. The value for AGGTAAAA was 0.16; that for AACATAAC was 0.403. The value for AGCTTGTC was 0.133; that for GCATTACC was 8e-05; that for AGTATTAA was 0.249. Take CAGTACCG: the “PBM E-score” value was found to be -0.142. The value for AACAACCG was 0.156; that for GCTATGTA was 0.426; that for TCAGGAGA was -0.123. The value for AGCAAGTC was -0.0673. The value for AACACGAC was 0.424; that for CGATGTGA was 0.105; that for ACATGACC was 0.38.

In the case of AAACACAT, the “PBM E-score” value is 0.314. Regarding ACACGATC, the “PBM E-score” value came to 0.426. The value for ATGTAGAC was 0.391; that for ACTTGTAG was 0.0979. The value for AGTGTGTG was 0.127.

In the case of CTATTCCC, the “PBM E-score” value is -0.203. The value for CTCCAGGC was -0.185.

As to GACACGGC, the “PBM E-score” value is 0.223.

In the case of CGTGTATA, the “PBM E-score” value was 0.452. The value for CGTAAACA was 0.394; that for CGAAGAGC was -0.12. GCTCAGAA: the “PBM E-score” value amounted to -0.0102. In the case of ATTGTGTG, the “PBM E-score” value is 0.112. On to CCAGGCAG, for which the “PBM E-score” value was -0.272. As to GATAACGC, the “PBM E-score” value was 0.199. The value for AAGTAATA was 0.24.

In the case of ATGTGAAT, the “PBM E-score” value amounted to 0.297. The value for ATATGTAC was 0.337; that for AATACATC was 0.368.

As for TCGGAGCA, the “PBM E-score” value is -0.279.

Consider TTACGTAA, for which the “PBM E-score” value was 0.426. The value for GAGGTAAA was 0.228. The value for TATATACA was 0.389; that for CCTATGTA was 0.433; that for GAGCGCCA was -0.25.

Take ATGAGGTA: the “PBM E-score” value was found to be 0.136. The value for CGAAAGAA was -0.0556.
